# Values joined by “and” are separate entries in the source; they are usually repeats but may differ in a detail not shown here. Identical values can stand only once. Results filed as inconclusive are left out. A call without a number means that no potency is given here. Active and inactive are the calls of the source. Unless noted, the call rests on the fitted dose curve; in most records, active means well fitted curve in the direction sought with a large enough effect; inconclusive means small, poorly fitted or top-dose-only effect, or another doubt; inactive means no such curve, though single readings can be large; an effect the other way counts as inactive or inconclusive.
# How the values were obtained:
# Papain (Carica papaya) = Papain (Carica papaya) (UniProt P00784); assay: Primary qHTS assay for inhibitors of the protease papain (AID 1645873); details: papain Z-FR-AMC cleavage, AMC fluorescence; series mostly up to 49.8 µM;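 further: papain turnover of Z-FR-AMC read as the AMC fluorescence gain over 10 min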; further: potency means the concentration at half of the fitted maximal effect
# Chain of Papain (Carica papaya) (P00784 whole entry, looked up): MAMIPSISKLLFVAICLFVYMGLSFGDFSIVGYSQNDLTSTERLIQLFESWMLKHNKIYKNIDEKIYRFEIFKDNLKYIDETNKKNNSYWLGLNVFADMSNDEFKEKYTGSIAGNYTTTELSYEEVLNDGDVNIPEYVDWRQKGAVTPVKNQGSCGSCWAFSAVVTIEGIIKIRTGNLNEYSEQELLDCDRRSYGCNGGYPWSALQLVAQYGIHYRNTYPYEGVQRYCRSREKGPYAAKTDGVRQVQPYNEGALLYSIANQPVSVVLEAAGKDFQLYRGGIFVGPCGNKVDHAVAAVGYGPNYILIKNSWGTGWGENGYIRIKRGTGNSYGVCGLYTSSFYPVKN
# [1] = Primary qHTS for small molecule stabilizers of the endoplasmic reticulum resident proteome: Secreted ER Calcium Modulated Protein (SERCaMP) assay (AID 1508630); details: SH-SY5Y GLuc-SERCaMP (Gaussia luciferase released on ER calcium loss) secretion, thapsigargin, luminescence; series mostly up to 38.4 µM
# How it was run: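 The SH-SY5Y reporter protocol was run at 3 concentrations up to 38.3 uM (primary) or 11 concentrations (follow-up): 16 h compound, 100 nM thapsigargin for 4 h, then extracellular luciferase luminescence.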
# [2] = biological target: Catechol O-methyltransferase (Homo sapiens) (UniProt P21964); assay: Confirmatory Screen for Target Class Profiling of Small Molecule Inhibitors of Methyltransferases (AID 1745852; calls by dose curve; further: potency means the concentration at half of the fitted maximal effect); details: MTase-Glo luminescence, SAH detection, recombinant enzyme; measured here: COMT max response; stronger effect = lower value
# Chain of Catechol O-methyltransferase (Homo sapiens) (P21964 whole entry, looked up): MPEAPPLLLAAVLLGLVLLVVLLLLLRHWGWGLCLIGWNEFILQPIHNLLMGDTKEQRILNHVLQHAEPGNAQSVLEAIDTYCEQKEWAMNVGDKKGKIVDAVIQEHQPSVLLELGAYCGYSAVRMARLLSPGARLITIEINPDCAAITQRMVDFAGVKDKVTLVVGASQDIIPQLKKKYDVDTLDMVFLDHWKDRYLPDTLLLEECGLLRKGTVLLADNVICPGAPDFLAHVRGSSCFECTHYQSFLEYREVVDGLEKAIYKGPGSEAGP
# [3] = biological target: Guanidinoacetate N-methyltransferase (Homo sapiens) (UniProt Q14353); assay: as above; details: MTase-Glo luminescence, SAH detection, recombinant enzyme; activity change, negative = inhibition: at 57.3 µM (top of the series)
# [4] = biological target: Nicotinamide N-methyltransferase (Homo sapiens) (UniProt P40261); assay: as above; details: MTase-Glo luminescence, SAH detection, recombinant enzyme; measured here: NNMT max response; stronger effect = lower value
# Chain of Nicotinamide N-methyltransferase (Homo sapiens) (P40261 whole entry, looked up): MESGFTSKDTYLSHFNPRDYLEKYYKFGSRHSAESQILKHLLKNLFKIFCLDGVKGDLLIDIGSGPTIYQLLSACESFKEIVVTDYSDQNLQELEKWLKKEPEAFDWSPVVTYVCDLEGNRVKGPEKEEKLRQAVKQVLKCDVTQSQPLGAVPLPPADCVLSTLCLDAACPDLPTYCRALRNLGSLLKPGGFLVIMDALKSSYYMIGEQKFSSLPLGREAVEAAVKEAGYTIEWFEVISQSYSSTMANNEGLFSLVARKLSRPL
# [5] = biological target: Phenylethanolamine N-methyltransferase (Homo sapiens) (UniProt P11086); assay: as above; details: MTase-Glo luminescence, SAH detection, recombinant enzyme; measured here: PNMT max response; stronger effect = lower value
# Chain of Phenylethanolamine N-methyltransferase (Homo sapiens) (P11086 whole entry, looked up, the tested form may be a part): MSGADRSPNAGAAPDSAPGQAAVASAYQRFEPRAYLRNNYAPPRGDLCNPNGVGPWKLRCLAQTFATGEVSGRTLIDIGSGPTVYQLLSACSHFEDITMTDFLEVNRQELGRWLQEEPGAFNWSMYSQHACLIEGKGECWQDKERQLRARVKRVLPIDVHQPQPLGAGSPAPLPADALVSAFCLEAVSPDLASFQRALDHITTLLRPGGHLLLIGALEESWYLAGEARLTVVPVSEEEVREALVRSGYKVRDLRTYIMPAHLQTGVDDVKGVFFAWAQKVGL
# [6] = Primary qHTS for inhibitors of nuclear receptor binding SET domain protein 2 (NSD2) in an isogenic RCH-ACV NSD2 p.E1099K mutant (9B) (AID 1645876); details: RCH-ACV NSD2 E1099K (9B) viability, CellTiter-Glo, 72 h; series mostly up to 44.9 µM; further: nearly all actives have a fitted effect of over 70% in size; further: potency means the concentration at half of the fitted maximal effect
# [7] = Primary qHTS for inhibitors of nuclear receptor binding SET domain protein 2 (NSD2) in an RCH-ACV wild type WT cells (2C) (AID 1645877); details: RCH-ACV (leukaemia line) NSD2 WT (2C) viability, CellTiter-Glo, 72 h; series mostly up to 44.9 µM; further: nearly all actives have a fitted effect of over 70% in size; further: potency means the concentration at half of the fitted maximal effect
# [8] = biological target: Rap guanine nucleotide exchange factor 3 (Homo sapiens) (UniProt O95398); assay: Confirmatory qHTS for antagonist of cAMP-regulated guanine nucleotide exchange factor 3 (EPAC1) (AID 1645880); details: EPAC1 Rap1B-BODIPY-GDP exchange, fluorescence; series mostly up to 115 µM; further: nearly all actives have a fitted effect of over 55% in size; further: potency means the concentration at half of the fitted maximal effect
# Chain of Rap guanine nucleotide exchange factor 3 (Homo sapiens) (O95398 whole entry, looked up): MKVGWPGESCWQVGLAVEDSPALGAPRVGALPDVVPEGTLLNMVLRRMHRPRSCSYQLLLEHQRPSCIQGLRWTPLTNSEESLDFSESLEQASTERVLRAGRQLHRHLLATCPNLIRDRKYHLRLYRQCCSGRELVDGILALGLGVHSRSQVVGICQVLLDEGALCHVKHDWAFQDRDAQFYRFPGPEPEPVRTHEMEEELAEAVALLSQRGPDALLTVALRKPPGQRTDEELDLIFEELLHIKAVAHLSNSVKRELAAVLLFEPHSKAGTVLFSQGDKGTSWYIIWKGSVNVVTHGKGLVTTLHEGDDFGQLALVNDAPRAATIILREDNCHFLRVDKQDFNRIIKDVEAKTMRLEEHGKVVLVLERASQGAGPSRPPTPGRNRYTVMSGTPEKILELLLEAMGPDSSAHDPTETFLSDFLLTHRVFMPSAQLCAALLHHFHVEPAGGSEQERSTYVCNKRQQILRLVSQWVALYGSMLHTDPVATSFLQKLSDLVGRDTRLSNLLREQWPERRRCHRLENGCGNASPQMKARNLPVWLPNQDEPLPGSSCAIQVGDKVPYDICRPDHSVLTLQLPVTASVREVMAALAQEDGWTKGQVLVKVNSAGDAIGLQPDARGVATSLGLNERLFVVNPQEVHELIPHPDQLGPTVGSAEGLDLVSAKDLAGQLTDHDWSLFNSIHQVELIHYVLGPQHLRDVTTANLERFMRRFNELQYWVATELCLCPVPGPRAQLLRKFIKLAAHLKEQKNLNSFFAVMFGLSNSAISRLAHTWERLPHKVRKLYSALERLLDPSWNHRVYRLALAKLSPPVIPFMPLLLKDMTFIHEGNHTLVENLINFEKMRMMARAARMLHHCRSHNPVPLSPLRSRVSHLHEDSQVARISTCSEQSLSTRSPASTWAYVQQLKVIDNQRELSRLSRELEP
# How it was run: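 Released BODIPY-GDP fluoresces less than Rap1-bound BODIPY-GDP; the signal is followed at 480/540 nm at 5-min intervals over 30 min, after 5 min at room temperature. Reactions contain 100 nM EPAC1, 250 nM RAP1B-BODIPY-GDP and 50 uM GDP; results are normalized to ATA and DMSO.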
# [9] = biological target: Rap guanine nucleotide exchange factor 3 (Homo sapiens) (UniProt O95398); assay: Confirmatory qHTS for agonist of cAMP-regulated guanine nucleotide exchange factor 3 (EPAC1) (AID 1645881); details: EPAC1 Rap1B BODIPY-GDP exchange fluorescence; series mostly up to 154 µM;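 further: EPAC1 catalysed release of BODIPY-GDP from Rap1B seen as fluorescence loss; nearly all actives have a fitted effect of over 75% in size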
# [10] = biological target: Rap guanine nucleotide exchange factor 4 (Homo sapiens) (UniProt Q8WZA2); assay: Confirmatory qHTS for agonist of cAMP-regulated guanine nucleotide exchange factor 4 (EPAC2) (AID 1645884); details: EPAC2 GEF activity, Rap1B-BODIPY-GDP fluorescence; series mostly up to 154 µM;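 further: nucleotide exchange releases bodipy-GDP from Rap1 and this lowers its fluorescence; nearly all actives have a fitted effect of over 65% in size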
# Chain of Rap guanine nucleotide exchange factor 4 (Homo sapiens) (Q8WZA2 whole entry, looked up): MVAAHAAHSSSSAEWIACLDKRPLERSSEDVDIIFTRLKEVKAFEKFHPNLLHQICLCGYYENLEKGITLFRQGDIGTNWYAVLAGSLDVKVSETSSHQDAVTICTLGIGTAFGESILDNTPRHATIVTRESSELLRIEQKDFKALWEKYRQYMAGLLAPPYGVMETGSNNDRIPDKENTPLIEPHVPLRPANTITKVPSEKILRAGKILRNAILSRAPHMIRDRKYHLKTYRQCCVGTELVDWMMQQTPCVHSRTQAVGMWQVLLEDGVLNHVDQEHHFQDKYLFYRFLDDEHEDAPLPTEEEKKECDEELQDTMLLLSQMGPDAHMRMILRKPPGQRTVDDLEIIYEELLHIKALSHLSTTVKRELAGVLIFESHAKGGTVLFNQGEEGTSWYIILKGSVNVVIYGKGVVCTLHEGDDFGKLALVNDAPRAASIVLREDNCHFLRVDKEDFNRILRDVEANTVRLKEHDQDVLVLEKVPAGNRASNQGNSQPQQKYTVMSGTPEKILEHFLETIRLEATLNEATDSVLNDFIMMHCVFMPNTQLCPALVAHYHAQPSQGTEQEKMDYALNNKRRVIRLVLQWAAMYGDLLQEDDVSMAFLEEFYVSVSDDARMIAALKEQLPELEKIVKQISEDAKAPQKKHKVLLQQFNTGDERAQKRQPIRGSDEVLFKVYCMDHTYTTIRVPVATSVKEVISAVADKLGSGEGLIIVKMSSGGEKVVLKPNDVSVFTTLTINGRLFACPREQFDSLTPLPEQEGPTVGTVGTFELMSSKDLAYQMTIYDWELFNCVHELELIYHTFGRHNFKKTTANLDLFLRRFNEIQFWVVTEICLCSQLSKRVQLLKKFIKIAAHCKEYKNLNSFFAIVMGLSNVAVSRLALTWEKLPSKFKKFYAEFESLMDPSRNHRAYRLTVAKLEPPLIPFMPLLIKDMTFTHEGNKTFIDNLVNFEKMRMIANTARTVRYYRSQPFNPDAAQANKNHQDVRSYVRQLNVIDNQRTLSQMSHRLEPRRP
# [11] = biological target: Rap guanine nucleotide exchange factor 4 (Homo sapiens) (UniProt Q8WZA2); assay: Confirmatory qHTS for antagonist of cAMP-regulated guanine nucleotide exchange factor 4 (EPAC2) (AID 1645885); details: EPAC2 Rap1B-BODIPY-GDP exchange fluorescence, biochemical; series mostly up to 114 µM; further: nearly all actives have a fitted effect of over 25% in size; further: potency means the concentration at half of the fitted maximal effect
# [12] = biological target: Rap guanine nucleotide exchange factor 3 (Homo sapiens) (UniProt O95398); assay: Counterscreen qHTS for antagonist of cAMP-regulated guanine nucleotide exchange factor 3 (EPAC1) (AID 1645888); details: Rap1B-BODIPY-GDP nucleotide exchange, fluorescence; series mostly up to 154 µM
# How it was run: (§1)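 Measured: fluorescence of BODIPY-GDP bound to Rap1B, which falls as exchange proceeds. Conditions include 50 uM competing GDP, 5 and 30 min reads, and a later cAMP challenge for antagonist detection.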
# [13] = biological target: Rap guanine nucleotide exchange factor 3 (Homo sapiens) (UniProt O95398); assay: Counterscreen qHTS for agonist of cAMP-regulated guanine nucleotide exchange factor 3 (EPAC1) (AID 1645889); details: EPAC1 Rap1B-BODIPY-GDP exchange, fluorescence; series mostly up to 154 µM; further: nearly all actives have a fitted effect of over 40% in size
# How it was run: as §1
smiles,measurement,setting,value
CC[C@H](NC(=O)c1c(C)c(-c2ccccc2)nc2ccccc12)c1ccccc1,Potency,Papain (Carica papaya),inactive
OC[C@H]1NC[C@@H](O)[C@@H]1O,Potency,[1],inactive
same,Potency,Papain (Carica papaya),inactive
COc1ccc2c(c1)c(CC(=O)O)c(C)n2Cc1ccc(Cl)cc1,Potency,[1],inactive
same,Potency,Papain (Carica papaya),inactive
Cn1c(=O)c2[nH]c(-c3ccc(S(=O)(=O)O)cc3)nc2n(C)c1=O,Potency,[1],inactive
same,Potency,Papain (Carica papaya),25.1 µM (active)
same,activity,[2],-8.67%
same,"activity change, negative = inhibition",[3],1.75%
same,activity,[4],-17.8%
same,activity,[5],-5.47%
O=c1oc(Cl)c(Cl)c2ccccc12,Potency,[1],inactive
same,Potency,Papain (Carica papaya),inactive
CSC(N)=NCCC[C@H](N)C(=O)O,Potency,[1],inactive
same,Potency,Papain (Carica papaya),inactive
O=C(O)Cc1c[nH]c2ccc(O)cc12,Potency,Papain (Carica papaya),inactive
NS(=O)(=O)c1cccc2c1c([N+](=O)[O-])cc1nc(O)c(O)nc12,activity,[2],-92.9%
same,"activity change, negative = inhibition",[3],0.0632%
same,activity,[4],-6.69%
same,activity,[5],1.61%
O=C1Cc2c([nH]c3ccc(Br)cc23)-c2ccccc2N1,Potency,[1],inactive
same,Potency,Papain (Carica papaya),inactive
same,Potency,[6],6.51 µM (active)
same,Potency,[7],5.8 µM (active)
NC1(C(=O)O)CCCCC1,Potency,[1],inactive
same,Potency,Papain (Carica papaya),inactive
O=C1Nc2ccc(I)cc2/C1=C/c1cc(Br)c(O)c(Br)c1,Potency,[1],inactive
same,Potency,Papain (Carica papaya),inactive
same,Potency,[7],inactive
same,Potency,[8],19.8 µM (active)
same,Potency,[9],inactive
same,Potency,[10],inactive
same,Potency,[11],35 µM (active)
CCCCCCCCCC[Si](C)(C)CCC(=O)NC(Cc1ccc(C)cc1)c1ccccc1 (stereo not drawn),Potency,[1],inactive
same,Potency,Papain (Carica papaya),inactive
CN1Cc2sccc2C(c2ccc(O)c(O)c2)C1 (stereo not drawn),Potency,Papain (Carica papaya),inactive
same,activity,[2],138%
same,"activity change, negative = inhibition",[3],1.26%
same,activity,[4],-9.55%
same,activity,[5],2.33%
CC1=C(/C=C/C(C)=C/C=C/C(C)=C\C(=O)O)C(C)(C)CCC1,Potency,[1],inactive
same,Potency,Papain (Carica papaya),inactive
same,Potency,[6],inactive
same,Potency,[7],inactive
CC#CCOC(=O)c1c(C)nc2sc3c(c2c1N)CCC(O)C3 (stereo not drawn),Potency,[1],inactive
same,Potency,Papain (Carica papaya),inactive
COc1cc(/C=C(\C#N)C(=O)Nc2nnc(C(F)(F)F)s2)ccc1OCc1ccc(C(F)(F)F)cc1C(F)(F)F,Potency,[1],inactive
same,Potency,[6],inactive
same,Potency,[7],inactive
CC(C)(CO)Cc1cc(C(C)(C)C)c(O)c(C(C)(C)C)c1,Potency,[1],inactive
same,Potency,Papain (Carica papaya),inactive
same,Potency,[9],inactive
same,Potency,[10],inactive
same,Potency,[11],49.4 µM (active)
O=C(N[C@@H](Cc1ccccc1)C(=O)CCl)OCc1ccccc1,Potency,[1],inactive
same,Potency,Papain (Carica papaya),15.8 µM (active)
C[C@H](NC(=O)/C(C#N)=C/c1ccc(O)c(O)c1)c1ccccc1,Potency,Papain (Carica papaya),inactive
same,Potency,[9],inactive
same,Potency,[10],inactive
same,Potency,[11],inactive
same,activity,[2],72.5%
same,"activity change, negative = inhibition",[3],2.74%
same,activity,[4],-55.4%
same,activity,[5],-2.26%
C=C1C(=O)O[C@@H]2[C@H]3O[C@]3(C)CCC=C(C)CC[C@@H]12,Potency,[1],inactive
same,Potency,Papain (Carica papaya),inactive
CC1CCN=C(N)S1 (stereo not drawn),Potency,[1],inactive
same,Potency,Papain (Carica papaya),inactive
same,activity,[2],4.68%
same,"activity change, negative = inhibition",[3],0.929%
same,activity,[4],-17.8%
same,activity,[5],-0.769%
NC1(C(=O)O)CCc2cc(C(=O)O)ccc21 (stereo not drawn),Potency,[1],inactive
same,Potency,Papain (Carica papaya),inactive
Nc1ccc(N2C(=O)c3ccccc3C2=O)c(Cl)c1,Potency,Papain (Carica papaya),inactive
O=C(O)c1ccccc1Nc1cccc(OCc2ccc3ccccc3n2)c1,Potency,[1],inactive
same,Potency,Papain (Carica papaya),inactive
Nc1nc2[nH]c(=O)cnc2c(=O)[nH]1,Potency,Papain (Carica papaya),inactive
Clc1nccc2c1ccc1ccccc12,Potency,[1],inactive
same,Potency,Papain (Carica papaya),inactive
same,activity,[2],4.56%
same,"activity change, negative = inhibition",[3],3.35%
same,activity,[4],-11.8%
same,activity,[5],-6.62%
CN1CCN(c2nc3cc(C(F)(F)F)ccc3n3cccc23)CC1,Potency,Papain (Carica papaya),inactive
C=CCn1c(=O)c2c(nc(-c3ccc(S(=O)(=O)O)cc3)n2C)n(C)c1=O,Potency,[1],inactive
same,Potency,Papain (Carica papaya),25.1 µM (active)
O=c1[nH]c(=O)c2nc3ccccc3nc2[nH]1,Potency,[1],inactive
same,Potency,Papain (Carica papaya),inactive
CCCC[C@@]1(C2CCCC2)Cc2cc(OCC(=O)O)c(Cl)c(Cl)c2C1=O,Potency,[1],inactive
same,Potency,Papain (Carica papaya),25.1 µM (active)
same,Potency,[9],inactive
same,Potency,[10],inactive
same,Potency,[11],6.01 µM (active) and 3.5 µM (active)
same,outcome,[12],inactive
same,outcome,[13],inactive
same,activity,[2],8.39%
same,"activity change, negative = inhibition",[3],7.65%
same,activity,[4],-66.3%
same,activity,[5],7.03%
CCN(CC)CCCCCCCCOC(=O)c1cc(OC)c(OC)c(OC)c1,Potency,[1],inactive
same,Potency,Papain (Carica papaya),inactive
same,activity,[2],8.45%
same,"activity change, negative = inhibition",[3],4.66%
same,activity,[4],-0.607%
same,activity,[5],0.819%
N#C/C(=C\c1ccc(O)c(O)c1)C(=O)NCCc1ccccc1,Potency,Papain (Carica papaya),inactive
same,activity,[2],85.9%
same,Potency,[3],0.432 µM (active)
same,activity,[4],-37.9%
same,activity,[5],0.462%
O=C(O)C1=CC(=C(c2ccc(O)c(C(=O)O)c2)c2ccc(O)c(C(=O)O)c2)C=CC1=O,Potency,Papain (Carica papaya),7.94 µM (active)
same,activity,[2],-24.2%
same,Potency,[3],24.3 µM (active)
same,activity,[4],-4.1%
same,activity,[5],2.52%
CCn1c(=O)[nH]c2cc(Cl)c(Cl)cc21,Potency,[1],inactive
same,Potency,Papain (Carica papaya),inactive
COc1ccc(NC(=O)c2ccc(-c3ccc(-c4noc(C)n4)cc3C)cc2)cc1N1CCN(C)CC1,Potency,[1],inactive
same,Potency,Papain (Carica papaya),inactive
CC(=O)N[C@@H](Cc1c[nH]c2ccccc12)C(=O)OCc1cc(C(F)(F)F)cc(C(F)(F)F)c1,Potency,[1],inactive
same,Potency,Papain (Carica papaya),inactive
same,Potency,[9],inactive
same,Potency,[10],inactive
same,Potency,[11],35 µM (active)
C[C@@]1(C2CCCC2)Cc2cc(OCC(=O)O)c(Cl)c(Cl)c2C1=O,Potency,[1],inactive
same,Potency,Papain (Carica papaya),inactive
same,Potency,[8],inactive
same,Potency,[9],inactive
same,Potency,[10],inactive
same,Potency,[11],17.5 µM (active)
same,activity,[2],5.42%
same,"activity change, negative = inhibition",[3],7.12%
same,activity,[4],-45.2%
same,activity,[5],5.32%
CC(=O)NCCc1c[nH]c2ccc(O)cc12,Potency,[1],inactive
same,Potency,Papain (Carica papaya),inactive
same,Potency,[6],inactive

# From PubChem BioAssay (NCATS)
